# Reference: paper PMC7862700, “An all-to-all approach to the identification of sequence-specific readers for epigenetic DNA modifications on cytosine”
# Experiments:
# Experiment in all cases: DAPPL (digital affinity profiling via proximity ligation, sequencing); 10 mM Tris-HCl pH 7.5, 50 mM NaCl, 1 mM DTT, 4% glycerol, room temperature, 30 min; GST-TFs on glutathione beads, 16-mer random dsDNA library, 0.1% formaldehyde crosslink after washing; high values mean tight binding
# Conditions in all cases: protein: recombinant; tags: N-terminal GST; dsDNA, one strand shown
# FLI1 = target: T1, FLI1 (Homo sapiens, UniProt Q01543 1-452)
# T1 sequence: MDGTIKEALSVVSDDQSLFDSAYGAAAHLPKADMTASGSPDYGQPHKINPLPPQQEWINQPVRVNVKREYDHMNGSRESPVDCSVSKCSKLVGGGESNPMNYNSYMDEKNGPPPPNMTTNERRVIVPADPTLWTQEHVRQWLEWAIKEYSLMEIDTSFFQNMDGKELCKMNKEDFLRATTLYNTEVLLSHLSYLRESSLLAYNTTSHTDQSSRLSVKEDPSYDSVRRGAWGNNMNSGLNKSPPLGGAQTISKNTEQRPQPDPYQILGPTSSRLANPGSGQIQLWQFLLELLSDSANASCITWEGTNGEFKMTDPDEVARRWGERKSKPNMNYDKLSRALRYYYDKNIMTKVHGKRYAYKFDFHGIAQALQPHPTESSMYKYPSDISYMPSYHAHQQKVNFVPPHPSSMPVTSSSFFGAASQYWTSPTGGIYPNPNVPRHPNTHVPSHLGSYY
# How it was run: (§1)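 Human transcription factors fused to GST were expressed in yeast, captured on glutathione beads, given DNA barcodes and pooled with a GST-only negative control. Pools were incubated with 200 nmole of a 16-mer random double-stranded DNA library in Tris/NaCl/DTT/glycerol buffer at room temperature for 30 min. They were then washed, crosslinked with 0.1% formaldehyde, proximity-ligated (BsaI/T4 ligase, 1 h, 37 °C), PCR-amplified and sequenced on an Illumina NextSeq500. Binding signal is each 6-mer's read frequency for a factor divided by its frequency for the GST control.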
# ELK1 = target: T2, ELK1 (Homo sapiens, UniProt P19419 1-428)
# T2 sequence: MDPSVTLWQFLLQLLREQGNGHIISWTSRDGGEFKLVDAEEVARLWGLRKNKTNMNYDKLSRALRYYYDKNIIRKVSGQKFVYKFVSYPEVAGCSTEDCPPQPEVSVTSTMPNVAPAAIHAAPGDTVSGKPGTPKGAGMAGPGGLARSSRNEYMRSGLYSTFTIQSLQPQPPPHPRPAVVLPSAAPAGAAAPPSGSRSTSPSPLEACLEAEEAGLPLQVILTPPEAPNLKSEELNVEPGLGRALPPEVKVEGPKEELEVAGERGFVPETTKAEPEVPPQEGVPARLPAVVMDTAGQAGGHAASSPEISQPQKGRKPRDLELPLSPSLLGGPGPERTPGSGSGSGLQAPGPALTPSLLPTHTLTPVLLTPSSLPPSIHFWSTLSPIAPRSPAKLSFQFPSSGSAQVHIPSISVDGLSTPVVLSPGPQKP
# How it was run: as §1
# GABPA = target: T3, GABPA (Homo sapiens, UniProt Q06546 1-454)
# T3 sequence: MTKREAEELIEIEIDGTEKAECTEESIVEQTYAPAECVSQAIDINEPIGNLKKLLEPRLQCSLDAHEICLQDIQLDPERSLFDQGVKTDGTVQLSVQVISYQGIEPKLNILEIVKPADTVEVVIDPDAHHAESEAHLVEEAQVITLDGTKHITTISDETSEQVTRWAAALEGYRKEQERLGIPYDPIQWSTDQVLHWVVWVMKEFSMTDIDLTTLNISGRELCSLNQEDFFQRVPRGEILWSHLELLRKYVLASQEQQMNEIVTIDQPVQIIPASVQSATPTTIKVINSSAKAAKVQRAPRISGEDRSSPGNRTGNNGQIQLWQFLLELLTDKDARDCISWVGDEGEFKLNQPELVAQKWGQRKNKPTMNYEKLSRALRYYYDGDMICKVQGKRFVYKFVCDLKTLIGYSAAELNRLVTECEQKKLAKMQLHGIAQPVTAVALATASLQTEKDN
# How it was run: as §1
# ERG = target: T4, ERG (Homo sapiens, UniProt P11308 1-479)
# T4 sequence: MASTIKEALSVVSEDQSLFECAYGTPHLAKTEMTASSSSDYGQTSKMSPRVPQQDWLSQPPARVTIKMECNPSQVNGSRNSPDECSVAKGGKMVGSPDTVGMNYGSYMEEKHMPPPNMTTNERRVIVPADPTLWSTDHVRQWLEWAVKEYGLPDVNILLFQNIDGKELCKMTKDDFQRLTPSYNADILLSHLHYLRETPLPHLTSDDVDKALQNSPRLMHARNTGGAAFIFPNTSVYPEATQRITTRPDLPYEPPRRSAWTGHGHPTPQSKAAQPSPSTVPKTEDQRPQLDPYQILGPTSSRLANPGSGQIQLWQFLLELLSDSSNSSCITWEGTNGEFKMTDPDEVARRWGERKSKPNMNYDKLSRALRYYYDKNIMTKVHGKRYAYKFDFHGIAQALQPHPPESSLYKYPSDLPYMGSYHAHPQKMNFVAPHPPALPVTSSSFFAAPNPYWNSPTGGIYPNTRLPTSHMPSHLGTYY
# How it was run: as §1
# ELF1 = ELF1 (Homo sapiens, UniProt P32519 1-619)
# Sequence of ELF1 (P32519 whole entry): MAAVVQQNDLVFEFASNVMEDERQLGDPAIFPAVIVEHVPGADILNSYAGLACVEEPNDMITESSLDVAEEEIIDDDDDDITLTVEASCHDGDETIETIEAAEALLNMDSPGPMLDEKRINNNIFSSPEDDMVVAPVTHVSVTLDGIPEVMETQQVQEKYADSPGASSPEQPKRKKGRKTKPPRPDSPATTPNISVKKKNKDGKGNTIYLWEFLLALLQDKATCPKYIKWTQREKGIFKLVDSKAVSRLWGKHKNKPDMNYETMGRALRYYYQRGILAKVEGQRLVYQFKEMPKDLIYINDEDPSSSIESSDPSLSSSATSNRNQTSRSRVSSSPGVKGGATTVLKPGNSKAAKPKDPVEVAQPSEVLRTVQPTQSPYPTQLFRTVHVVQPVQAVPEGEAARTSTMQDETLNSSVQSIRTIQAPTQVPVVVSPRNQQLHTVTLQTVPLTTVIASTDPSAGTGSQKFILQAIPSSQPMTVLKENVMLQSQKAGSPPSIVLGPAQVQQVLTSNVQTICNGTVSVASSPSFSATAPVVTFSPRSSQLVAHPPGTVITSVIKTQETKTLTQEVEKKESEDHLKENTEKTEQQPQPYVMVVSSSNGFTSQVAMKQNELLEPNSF
# How it was run: as §1
# EHF = target: T5, EHF (Homo sapiens, UniProt Q9NZC4 1-300)
# T5 sequence: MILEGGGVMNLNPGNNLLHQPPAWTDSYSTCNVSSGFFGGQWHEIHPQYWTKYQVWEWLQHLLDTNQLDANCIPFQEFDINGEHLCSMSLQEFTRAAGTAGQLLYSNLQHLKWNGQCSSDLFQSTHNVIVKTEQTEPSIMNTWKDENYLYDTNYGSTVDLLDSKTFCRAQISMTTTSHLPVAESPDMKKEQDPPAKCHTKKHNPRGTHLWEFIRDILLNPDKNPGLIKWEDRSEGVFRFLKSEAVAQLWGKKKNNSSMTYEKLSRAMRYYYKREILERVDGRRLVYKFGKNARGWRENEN
# How it was run: as §1
# SPI1 = SPI1 (Homo sapiens, UniProt P17947 1-270)
# How it was run: as §1
# SPIB = SPIB (Homo sapiens, UniProt Q01892 1-262)
# Sequence of SPIB (Q01892 whole entry): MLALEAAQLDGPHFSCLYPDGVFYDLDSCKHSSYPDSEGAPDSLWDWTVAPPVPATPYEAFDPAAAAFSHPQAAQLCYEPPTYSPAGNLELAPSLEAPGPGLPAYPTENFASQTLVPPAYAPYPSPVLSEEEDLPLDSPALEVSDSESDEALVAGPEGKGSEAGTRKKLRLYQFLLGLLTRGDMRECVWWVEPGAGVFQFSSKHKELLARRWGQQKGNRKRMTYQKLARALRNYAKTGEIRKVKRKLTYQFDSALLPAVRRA
# How it was run: as §1
# ELK3 = target: T6, ELK3 (Homo sapiens, UniProt P41970 1-407)
# T6 sequence: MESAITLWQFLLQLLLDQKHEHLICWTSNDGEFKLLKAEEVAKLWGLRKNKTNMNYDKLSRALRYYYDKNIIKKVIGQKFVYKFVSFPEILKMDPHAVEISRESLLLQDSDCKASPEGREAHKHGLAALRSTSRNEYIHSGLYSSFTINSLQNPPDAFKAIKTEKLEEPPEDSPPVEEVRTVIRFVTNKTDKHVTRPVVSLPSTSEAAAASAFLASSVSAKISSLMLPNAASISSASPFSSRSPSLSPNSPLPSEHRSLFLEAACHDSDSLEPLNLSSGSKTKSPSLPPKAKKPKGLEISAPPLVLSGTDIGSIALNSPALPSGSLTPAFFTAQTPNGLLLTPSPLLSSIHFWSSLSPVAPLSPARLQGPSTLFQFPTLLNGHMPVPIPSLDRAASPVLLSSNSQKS
# How it was run: as §1
Sequence,binding signal (FLI1),binding signal (ELK1),binding signal (GABPA),binding signal (ERG),binding signal (ELF1),binding signal (EHF),binding signal (SPI1),binding signal (SPIB),binding signal (ELK3)
CGCTCA,"1.13 fold enrichment (6-mer frequency, TF over GST control)","1.21 fold enrichment (6-mer frequency, TF over GST control)","1.16 fold enrichment (6-mer frequency, TF over GST control)","1.25 fold enrichment (6-mer frequency, TF over GST control)","1.13 fold enrichment (6-mer frequency, TF over GST control)","1.18 fold enrichment (6-mer frequency, TF over GST control)","1.16 fold enrichment (6-mer frequency, TF over GST control)","1.16 fold enrichment (6-mer frequency, TF over GST control)","1.13 fold enrichment (6-mer frequency, TF over GST control)"
TGCTAC,"1.35 fold enrichment (6-mer frequency, TF over GST control)","1.26 fold enrichment (6-mer frequency, TF over GST control)","1.24 fold enrichment (6-mer frequency, TF over GST control)","1.27 fold enrichment (6-mer frequency, TF over GST control)","1.25 fold enrichment (6-mer frequency, TF over GST control)","1.23 fold enrichment (6-mer frequency, TF over GST control)","1.29 fold enrichment (6-mer frequency, TF over GST control)","1.25 fold enrichment (6-mer frequency, TF over GST control)","1.26 fold enrichment (6-mer frequency, TF over GST control)"
TGAATG,"1.16 fold enrichment (6-mer frequency, TF over GST control)","1.28 fold enrichment (6-mer frequency, TF over GST control)","1.17 fold enrichment (6-mer frequency, TF over GST control)","1.21 fold enrichment (6-mer frequency, TF over GST control)","1.2 fold enrichment (6-mer frequency, TF over GST control)","1.19 fold enrichment (6-mer frequency, TF over GST control)","1.26 fold enrichment (6-mer frequency, TF over GST control)","1.23 fold enrichment (6-mer frequency, TF over GST control)","1.09 fold enrichment (6-mer frequency, TF over GST control)"
CCTCCG,"1.18 fold enrichment (6-mer frequency, TF over GST control)","1.55 fold enrichment (6-mer frequency, TF over GST control)","1.41 fold enrichment (6-mer frequency, TF over GST control)","1.35 fold enrichment (6-mer frequency, TF over GST control)","1.32 fold enrichment (6-mer frequency, TF over GST control)","1.24 fold enrichment (6-mer frequency, TF over GST control)","1.41 fold enrichment (6-mer frequency, TF over GST control)","1.48 fold enrichment (6-mer frequency, TF over GST control)","1.38 fold enrichment (6-mer frequency, TF over GST control)"
ACCGTC,"1.25 fold enrichment (6-mer frequency, TF over GST control)","1.21 fold enrichment (6-mer frequency, TF over GST control)","1.26 fold enrichment (6-mer frequency, TF over GST control)","1.15 fold enrichment (6-mer frequency, TF over GST control)","1.19 fold enrichment (6-mer frequency, TF over GST control)","1.07 fold enrichment (6-mer frequency, TF over GST control)","1.18 fold enrichment (6-mer frequency, TF over GST control)","1.09 fold enrichment (6-mer frequency, TF over GST control)","1.22 fold enrichment (6-mer frequency, TF over GST control)"
TGCGAC,"1.2 fold enrichment (6-mer frequency, TF over GST control)","1.25 fold enrichment (6-mer frequency, TF over GST control)","1.21 fold enrichment (6-mer frequency, TF over GST control)","1.26 fold enrichment (6-mer frequency, TF over GST control)","1.22 fold enrichment (6-mer frequency, TF over GST control)","1.13 fold enrichment (6-mer frequency, TF over GST control)","1.24 fold enrichment (6-mer frequency, TF over GST control)","1.27 fold enrichment (6-mer frequency, TF over GST control)","1.16 fold enrichment (6-mer frequency, TF over GST control)"
GTCCAC,"1.03 fold enrichment (6-mer frequency, TF over GST control)","1.07 fold enrichment (6-mer frequency, TF over GST control)","1.11 fold enrichment (6-mer frequency, TF over GST control)","1.03 fold enrichment (6-mer frequency, TF over GST control)","1.02 fold enrichment (6-mer frequency, TF over GST control)","1.12 fold enrichment (6-mer frequency, TF over GST control)","1.02 fold enrichment (6-mer frequency, TF over GST control)","1.09 fold enrichment (6-mer frequency, TF over GST control)","1.04 fold enrichment (6-mer frequency, TF over GST control)"
CGAAGC,"1.39 fold enrichment (6-mer frequency, TF over GST control)","1.36 fold enrichment (6-mer frequency, TF over GST control)","1.36 fold enrichment (6-mer frequency, TF over GST control)","1.23 fold enrichment (6-mer frequency, TF over GST control)","1.34 fold enrichment (6-mer frequency, TF over GST control)","1.26 fold enrichment (6-mer frequency, TF over GST control)","1.2 fold enrichment (6-mer frequency, TF over GST control)","1.22 fold enrichment (6-mer frequency, TF over GST control)","1.49 fold enrichment (6-mer frequency, TF over GST control)"
